The text below walks through data of PubChem BioAssay.

“And” between values parts separate entries of the source, which are not always exact repeats. Equal values may be shown once. Results filed as inconclusive are left out. The source made the active and inactive calls.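 The calls were made as follows, unless noted: active = compound raises insulin release from rat beta cells at 5 mM glucose, no numeric limit stated; inactive = the rest.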

Test [1] can be described thus: Wnt pathway potentiators raising nuclear beta-catenin – imaging, WNT3A-conditioned medium, mouse C2C12, NPC library, primary screen (AID 1117326; in the data active = nuclear beta-catenin stimulation mostly above about 4.2%, no sharp cut-off; inactive = mostly below about 10%). Particulars: stronger effect = higher value.
Test [2] is described as follows: stimulators of insulin release from INS-1E, primary screen, cell-based, 5 mM glucose, NPC library (AID 1117329). Particulars: rat INS-1E insulin secretion, at 10 µM, stronger effect = higher value.
Test [3] is described as follows: growth inhibition of GSK3B-pretreated HCT116 cells – cell-based, CellTiter-Glo, 0.2 to 20 µM (AID 1117336;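 active = compounds lowering colon cancer cell viability after pretreatment blocking the GSK3B kinase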). Particulars: HCT116 viability after GSK3B inhibitor, at 20 µM, stronger effect = higher value. For orientation: In ATP-based viability assays light output follows the ATP content of the culture.
The nature of test [4]: inhibition of endothelial tube formation, primary screen, imaging, VEGF stimulated, CD31 staining, tube area, NPC library (AID 1117340;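 active = compound that reduces growth-factor-driven endothelial tube area in a mixed cell culture, no cutoff stated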). The note with it: VEGF-stimulated ADSC/ECFC co-culture, at 10 µM, stronger effect = higher value.
The nature of test [5]: GLP1 release stimulators, primary, NCI-H716, NPC library (AID 1117341;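 active = compound raises GLP1 secretion from the human gut endocrine cells, with no numeric limit stated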). Particulars: NCI-H716 cells, at 10 µM, stronger effect = higher value.
The nature of test [6]: HCT116 colon cancer cell growth inhibition, primary screen, CellTiter-Glo luminescence, NPC library (AID 1117342;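 active = compounds that lower survival of HCT116 colon cancer cells in the luminescence readout, no numeric limit stated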). The note with it: at 20 µM (top of the series).
A short description of test [7]: reduced SW480 viability measured with CellTiter-Glo, NPC library, primary (AID 1117343;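 active = compounds that lower viability of the colon cancer cells in the luminescence readout, with no numeric limit stated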). Particulars: CellTiter-Glo luminescence; at 20 µM (top of the series) unless noted.
Test [8] can be described thus: NPC library primary testing for decreased DLD-1 cell viability via CellTiter-Glo (AID 1117346;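 active = compounds that lower survival of DLD-1 colon cancer cells in the luminescence readout, no cutoff given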). Particulars: DLD-1 viability, CellTiter-Glo luminescence; at 20 µM (top of the series).
The test system of test [9] is Aerobactin synthetase IucA (Klebsiella pneumoniae). Kind of test: inhibition of K. pneumoniae IucA enzyme – biochemical, Tocris library, absorbance (AID 1345561; call rule not given here;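 also: 100% = enzyme without compound and 0% = no enzyme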). Particulars: purified IucA enzyme assay, absorbance (OD) read-out; stronger effect = lower value;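 tested at 8 µM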.
Test [10] can be described thus: viability loss in pontine glioma line – cell-based, SU-DIPG-XVII, MIPE5.0, CellTiter-Glo, qHTS, dose response (AID 1347060; cut-off not given, nearly all actives have AC50 up to about 26 µM). The note with it: CellTiter-Glo ATP luminescence.
The nature of test [11]: viability loss in pontine glioma line – cell-based, SU-DIPG-XIII, MIPE4.0, CellTiter-Glo, qHTS, dose response (AID 1347061; cut-off not given, nearly all actives have AC50 up to about 37 µM;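 also: cells exposed to compound for 48 hours before readout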). Particulars: CellTiter-Glo ATP luminescence.
A short description of test [12]: viability loss in pontine glioma line – cell-based, SU-DIPG-IV, MIPE4.0, CellTiter-Glo, qHTS, dose response (AID 1347063; cut-off not given, nearly all actives have AC50 up to about 30 µM;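 also: compound exposure lasted 48 hours before the viability readout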). Particulars: CellTiter-Glo ATP luminescence.
Test [13] is described as follows: growth inhibition of DIPG cells – cell-based, MIPE5.0 library, qHTS (AID 1347068; cut-off not given, nearly all actives have IC50 up to about 30 µM). Particulars: SU-DIPG-XXV viability.
The nature of test [14]: viability loss with induced miR-34 in A549 – imaging, A549 dox-inducible miR-34, nuclei and caspase counts, primary screen (AID 1347080;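 active = compounds whose cell count with miR-34 switched on is under 0.7 times the count with it off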). The note with it: A549 miR-34 inducible, Hoechst nuclei count, 48 h.
A short description of test [15]: MELAS cybrid and Rieske KO viability enhancers – cell-based, MELAS cybrids, Rieske KO mouse fibroblasts, CellTiter-Glo, primary screen (AID 1508586;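 active = mean z-score across replicates of 1.96 or higher in either the MELAS or the Rieske mutant cell line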;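 also: z relative to plate mean and SD of compound and empty wells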). Particulars: low glucose.
A short description of test [16]: galactose survival enhancers in mitochondrial complex I cybrids – cell-based, galactose medium, ATP luminescence, primary screen (AID 1645843;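 active = z-score of at least 1.8 in each of two replicates, scored against plate mean and spread of sample wells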;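 also: positive z means more ATP and so rescue of galactose-driven cybrid death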). The note with it: complex I mutant cybrid cells, 72 h, stronger effect = higher value.
The nature of test [17]: P. berghei load reduction in hepatocytes – cell-based, HepG2, luciferase luminescence, HepG2 viability, primary screen (AID 624349; in the data active = parasite load remaining mostly below about 12%, no sharp cut-off; inactive = mostly above about 10%;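 also: 100% = mean of DMSO negative control wells on the same plate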). The note with it: P. berghei liver stage in HepG2, luciferase luminescence, concentration not given here; parasite load remaining: stronger effect = lower value; viability: measured here: HepG2 viability without parasites.
Test [18] is described as follows: EMT-state selective cytotoxicity in co-culture – imaging, PC-3E GFP, TEM4-18 mCherry, primary screen (AID 1345086;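 active = compounds killing one labelled cell type while sparing the other, by normalised counts and ratio limits, not self-fluorescent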;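 as to all read-outs here: cells exposed to compound for 72 h before imaging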;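 as to red/green cell ratio (normalised): normalised mesenchymal count divided by normalised epithelial count so high means epithelial killing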). Particulars: PC-3E GFP / TEM4-18 mCherry co-culture, imaging cell counts, at 1 µM; for red/green cell ratio (normalised): actives lie on both sides, counts scaled to control wells, 1 = unselective.
The target of test [19] is NAD(+) hydrolase SARM1 (Homo sapiens) (UniProt Q6SZW1). In words: blocking NAD cleavage by SARM1 SAM-TIR – cell lysate, NAD-Glo luminescence (AID 1508614;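 active = compound whose remaining NAD level is above about 45 nM, limit read from the data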;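 also: higher remaining NAD means stronger inhibition of SARM1 NADase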). Particulars: SAM-TIR HEK293T lysate NADase, at 1 µM, stronger effect = higher value.
Chain of NAD(+) hydrolase SARM1 (Homo sapiens) (Q6SZW1 whole entry, looked up): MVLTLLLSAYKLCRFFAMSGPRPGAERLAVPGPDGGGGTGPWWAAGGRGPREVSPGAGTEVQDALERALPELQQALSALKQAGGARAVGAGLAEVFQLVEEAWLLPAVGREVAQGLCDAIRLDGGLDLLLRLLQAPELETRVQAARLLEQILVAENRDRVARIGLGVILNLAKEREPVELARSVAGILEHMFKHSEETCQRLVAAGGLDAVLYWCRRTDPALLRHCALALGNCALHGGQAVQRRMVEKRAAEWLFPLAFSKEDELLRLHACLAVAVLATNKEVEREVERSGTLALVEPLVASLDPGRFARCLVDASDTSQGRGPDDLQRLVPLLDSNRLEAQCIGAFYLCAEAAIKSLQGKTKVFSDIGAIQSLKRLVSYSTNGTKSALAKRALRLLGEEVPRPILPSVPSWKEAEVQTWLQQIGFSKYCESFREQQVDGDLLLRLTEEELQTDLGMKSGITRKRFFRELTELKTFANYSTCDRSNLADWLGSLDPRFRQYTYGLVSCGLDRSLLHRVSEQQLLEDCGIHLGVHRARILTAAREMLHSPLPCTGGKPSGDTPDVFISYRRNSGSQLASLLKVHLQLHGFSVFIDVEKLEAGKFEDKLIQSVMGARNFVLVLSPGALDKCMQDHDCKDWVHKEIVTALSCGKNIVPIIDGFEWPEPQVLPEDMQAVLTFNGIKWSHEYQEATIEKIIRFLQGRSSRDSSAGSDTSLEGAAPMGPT
[20] abbreviates: stronger effect = lower value, cell number ratio, induced over uninduced.
[21] abbreviates: measured here: relative caspase fold change +Dox/-Dox.
[22] abbreviates: measured here: total cells with miR-34 induction, stronger effect = lower value.
The mark [23] stands for this setting: measured here: total cells without miR-34 induction.
Setting [24] is: measured here: epithelial PC-3E GFP cell survival.
The mark [25] stands for this setting: measured here: mesenchymal TEM4-18 mCherry cell survival.

A word on the remaining activity: it is what remains of the control signal, in per cent. For `CCOCC(O)COc1ccc(NC(=O)CC[S+](C)C)cc1` (centres undefined), the nuclear beta-catenin stimulation is -0.1% (inactive) in test [1] (at 10 µM) and -0.3% in [1] (stimulation, at 2 µM). In test [2], the insulin secretion stimulation was 0.8% (inactive). Also, the viability decrease in test [3] is -7.6% (inactive). In test [4], the tube area decrease is -11.2% (inactive). In addition, the GLP1 secretion stimulation in [5] was -0.3% (inactive). Further, the inhibition of viability in test [6] was 0.1% (inactive). The results for the viability decrease (inhibition) in [7] and in test [8] were -6.5% (inactive) and -3.6% (inactive), respectively. Moreover, the remaining activity in test [9] was 96.6% (inactive). Also, the outcome in test [10], in test [11], in test [12] and in test [13] was inactive. Also, the fold change in [14] (setting [20]) was 0.867 (inactive) and 0.902 (inactive); in test [14] (setting [21]), 0.938 and 2.11. Further, the cell count in test [14] (setting [22]) is 8140 and 8470; in test [14] (setting [23]), 9400 and 9390. For the same compound, the z-score was -0.246 (inactive) in test [15] (MELAS cybrid survival, CellTiter-Glo 48 h, stronger effect = higher value); 0.62 in test [15] (Rieske KO mouse fibroblast survival, CellTiter-Glo 72 h); -0.075 (inactive) in test [16].

A word on the viability: it is the share of living cells, or the viability signal relative to a control. Take `NC(=O)c1cc[n+](CC2=C(C(=O)[O-])N3C(=O)[C@@H](NC(=O)Cc4cccs4)[C@H]3SC2)cc1`: the parasite load remaining in [17] is 91.4% (inactive). This compound showed a viability in test [17] of 73.4%. In addition, the nuclear beta-catenin stimulation was -2.2% (inactive) in test [1] (at 10 µM) and -0.6% in test [1] (stimulation, at 2 µM). In addition, the insulin secretion stimulation in test [2] is 11.8% (inactive). In [3], the viability decrease was 10.6% (inactive). In addition, the tube area decrease in [4] is -7.6% (inactive). Besides, the GLP1 secretion stimulation in test [5] is 0.9% (inactive). In [6], the inhibition of viability is -2.6% (inactive). The viability decrease (inhibition) in [7] is 3.4% (inactive); in test [8], 5.4% (inactive). The red/green cell ratio (normalised) in test [18] is 0.75 (inactive). For the same compound, the figures for the normalised cell number in test [18] (setting [24]) and in test [18] (setting [25]) were 1.26 and 0.94, respectively. Also, the fold change is 0.969 (inactive) in test [14] (setting [20]) and 0.479 in [14] (setting [21]). Also, the cell count stood at 9810 in [14] (setting [22]) and 10100 in [14] (setting [23]). In addition, the remaining NAD in test [19] is 10 nM (inactive).

Take `CC1(O)CCC(C(C)(C)O)CC1` (centres undefined): the nuclear beta-catenin stimulation was -0.3% (inactive) in test [1] (at 10 µM) and 1.1% in [1] (stimulation, at 2 µM). Moreover, the insulin secretion stimulation in test [2] is 1.4% (inactive). Also, in test [3], the viability decrease was -1.3% (inactive). Also, the tube area decrease in [4] was 2.4% (inactive). Also, the GLP1 secretion stimulation in test [5] is -5.3% (inactive). For the same compound, the inhibition of viability in test [6] is 1.1% (inactive). In addition, the viability decrease (inhibition) was 5.7% (inactive) in [7] and -8.9% (inactive) in test [8]. Moreover, the red/green cell ratio (normalised) in [18] was 1.09 (inactive). Moreover, the values for the normalised cell number in test [18] (setting [24]) and in test [18] (setting [25]) were 0.89 and 0.97, respectively. For the same compound, the fold change was 0.976 (inactive) in [14] (setting [20]) and 0.869 in test [14] (setting [21]). Further, the cell count in test [14] (setting [22]) came out at 8640; in test [14] (setting [23]) it was 8850. The remaining NAD in test [19] was 10 nM (inactive).

Take `CC(=O)NC(Cc1ccccc1)C(=O)O` (centres undefined): the nuclear beta-catenin stimulation was 1% (inactive) in test [1] (at 10 µM) and -0.2% in test [1] (stimulation, at 2 µM). Besides, in test [2], the insulin secretion stimulation was -2.3% (inactive). In test [3], the viability decrease is -0.2% (inactive). In addition, the tube area decrease in [4] is -0.2% (inactive). Moreover, in test [5], the GLP1 secretion stimulation is 2.6% (inactive). Also, the inhibition of viability in test [6] is 3.2% (inactive). For the same compound, the viability decrease (inhibition) in test [7] was 23.3% (inactive); in [8], 8.55% (inactive). In addition, the red/green cell ratio (normalised) in test [18] is 0.91 (inactive). The normalised cell number in [18] (setting [24]) stood at 1.11; in test [18] (setting [25]), 1.01. The remaining NAD in test [19] is 10 nM (inactive).

In the case of `CC1=C(C/C=C(\C)CCC[C@H](C)CCC[C@H](C)CCCC(C)C)C(=O)c2ccccc2C1=O`, the parasite load remaining in [17] is 21.8% (inactive). Further, the viability in [17] is 93.1%. For the same compound, the nuclear beta-catenin stimulation in [1] (at 10 µM) is 0.3% (inactive); in test [1] (stimulation, at 2 µM), -0.8%. Besides, the insulin secretion stimulation in [2] was -2.6% (inactive). The viability decrease in test [3] was -3.55% (inactive). Moreover, in [4], the tube area decrease is 23.9% (inactive). Further, in test [5], the GLP1 secretion stimulation was 2.3% (inactive). Further, the inhibition of viability in test [6] was -10.9% (inactive). The viability decrease (inhibition) in test [7] is -45.3% (inactive); in test [8], -6.65% (inactive). Moreover, the red/green cell ratio (normalised) in [18] is 1.1 (inactive). The normalised cell number in test [18] (setting [24]) is 0.92; in test [18] (setting [25]) it was 1.01. In addition, the values for the fold change in test [14] (setting [20]) and in test [14] (setting [21]) were 0.94 (inactive) and 3.52, respectively. Further, the cell count came out at 11600 in [14] (setting [22]) and 12300 in test [14] (setting [23]). Besides, in [19], the remaining NAD was 10 nM (inactive).
